Laboratory results from PubChem BioAssay AID488969 (Vanderbilt High Throughput Screening Facility, 2010).
Whole data set: some 110,000 compounds, median “z-score” near -0.1, cut for the highest 2% near 2. What follows is part of a selection rich in the highest values, with near analogues and random picks from the rest. Active and inactive are the calls of the source.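 The calls were made as follows: active = z-score in the third read window above 3 or below -3; inactive = the rest.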

target: Metabotropic glutamate receptor 8 (Rattus norvegicus) (UniProt P70579); assay: rat mGluR8 modulators via GIRK flux, primary screen, cell-based, thallium flux, HTS (AID 488969); conditions: HEK293 rat mGluR8, GIRK (G protein-gated inwardly rectifying potassium channel) thallium flux, FluoZin2; at 10 µM; stronger effect = higher value; submaximal glutamate (EC20) added with thallium
Sequence (P70579 whole entry, looked up): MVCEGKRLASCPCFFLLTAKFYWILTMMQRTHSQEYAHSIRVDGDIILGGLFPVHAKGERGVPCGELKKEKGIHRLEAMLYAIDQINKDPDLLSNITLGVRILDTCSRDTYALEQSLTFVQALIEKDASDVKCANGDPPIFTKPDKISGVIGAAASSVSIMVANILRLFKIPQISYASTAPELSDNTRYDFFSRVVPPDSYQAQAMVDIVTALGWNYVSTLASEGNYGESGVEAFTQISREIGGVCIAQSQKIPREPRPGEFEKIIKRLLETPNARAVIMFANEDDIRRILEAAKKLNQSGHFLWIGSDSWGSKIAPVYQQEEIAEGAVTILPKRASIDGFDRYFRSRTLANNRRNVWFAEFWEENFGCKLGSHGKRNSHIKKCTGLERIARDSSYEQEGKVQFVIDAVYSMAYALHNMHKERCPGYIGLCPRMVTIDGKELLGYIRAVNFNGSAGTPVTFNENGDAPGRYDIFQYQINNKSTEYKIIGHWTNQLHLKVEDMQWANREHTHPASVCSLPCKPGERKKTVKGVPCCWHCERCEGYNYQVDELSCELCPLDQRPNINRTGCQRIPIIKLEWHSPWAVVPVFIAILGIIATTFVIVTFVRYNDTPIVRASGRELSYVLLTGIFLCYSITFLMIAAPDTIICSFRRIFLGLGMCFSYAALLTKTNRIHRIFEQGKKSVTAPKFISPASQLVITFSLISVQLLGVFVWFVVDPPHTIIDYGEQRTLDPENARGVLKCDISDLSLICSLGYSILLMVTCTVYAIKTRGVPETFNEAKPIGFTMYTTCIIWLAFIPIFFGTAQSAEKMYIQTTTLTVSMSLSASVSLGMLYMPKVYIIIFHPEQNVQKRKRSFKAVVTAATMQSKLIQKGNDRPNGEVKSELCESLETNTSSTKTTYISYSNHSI

Row | SMILES | z-score
1 | Fc1cc(F)c2nc(N3CCCCC3)sc2c1 | -0.14
2 | Cc1ccc(CN2C(=O)CCSc3ccc(Cl)cc32)cc1 | -0.054
3 | COc1ccc(NC(=O)c2ccc3snnc3c2)cc1 | -0.112
4 | S=c1[nH]nc(-c2ccc3ccccc3n2)n1-c1cc(Cl)cc(Cl)c1 | 2.18
5 | Cc1ccc(S(=O)(=O)Nc2cccc3cccnc23)cc1 | -0.731
6 | COc1ccccc1C1(CCNS(=O)(=O)c2ccc(C)cc2)CCOC(C(C)C)C1 (stereo unspecified) | -0.293
7 | CC(C)C(=O)Nc1cccc(NC(=O)c2cc3ccccc3o2)c1 | 7.7 (active)
8 | CN(C#N)c1nc(Cl)nc(Nc2cccc(Cl)c2)n1 | -0.113
9 | CC(C)CCn1c(SCC#N)nc2c(sc3ccccc32)c1=O | 5.93 (active)
10 | CCN1CCN(Cc2ccccc2NC(=O)Nc2ccc(C)cc2)CC1 | 0.088
11 | N=c1oc2ccccc2cc1-c1nc(-c2ccc(Cl)cc2)cs1 | -0.248
12 | Cc1cccc(OCC(=O)Nc2nc3ccc([N+](=O)[O-])cc3s2)c1 | 2.05
13 | Cc1ccc(C)c(NS(=O)(=O)c2cc(C(=O)NCc3ccco3)ccc2C)c1 | -0.408
14 | CC(=O)Nc1cccc2c1C(=O)N(c1ccc(C)cc1)C2=O | 0.845
15 | CCN(CC)S(=O)(=O)c1csc(C(=O)NC2CCCCC2)c1 | 0.101
16 | CC(C)CNC(=S)NNC(=O)c1csc2c1CCC(C)C2 (stereo unspecified) | -1.59
17 | COc1ccc(/C=C/C(=O)NCc2c(C)nn(C)c2C)cc1COc1ccc(Br)cc1 | -0.131
18 | FC(F)(F)c1cnc(NNC(=S)Nc2ccccc2Cl)c(Cl)c1 | 5.28 (active)
19 | O=c1[nH]c2cc3c(cc2cc1C(c1nnnn1C1CCCCC1)N1CCSCC1)OCCO3 (stereo unspecified) | 0.278
20 | CCC(C)n1c(SCc2ccc([N+](=O)[O-])cc2)nc2ccsc2c1=O (stereo unspecified) | 0.36
21 | COc1cc(C(=O)NCc2cn3ccsc3n2)cc(OC)c1OC | -0.0269
22 | CCOC(=O)C1=C(c2ccccc2)OC(N)=C(C#N)C1c1cccs1 (stereo unspecified) | 0.288
23 | COc1ccc(C(=O)NNC(=S)NC(=O)c2ccco2)cc1 | 2.99
24 | O=C(O)CCC(=O)NNC(=O)c1cccc(Br)c1 | -0.13

Row | SMILES | z-score
25 | Cn1c(C(=O)NCCN2CCOCC2)cc2c(=O)n(C)c3ccccc3c21 | -2.82
26 | CCOc1ccc(NC(=S)N(CCCN2CCOCC2)Cc2cn(C)c3ccccc23)cc1 | -0.232
27 | CN1CCN(C(=O)CN(c2cc(C(F)(F)F)ccc2Cl)S(C)(=O)=O)CC1 | 2.63
28 | CC(=O)c1c(C)nc2ccccc2c1N | 0.205
29 | O=C(NCC1CCCO1)c1ccc(CS(=O)(=O)c2c(Cl)cccc2Cl)o1 (stereo unspecified) | -0.0453
30 | O=C(NCc1ccco1)c1ccc(COc2cc(Cl)ccc2Cl)cc1 | 0.104
31 | CCNc1nnc(-c2ccncc2)s1 | -0.233
32 | CCC(=O)NC(=S)NNC(=O)c1ccc([N+](=O)[O-])cc1 | 0.17
33 | Cc1cc(C)nc(-n2nc(C)cc2NC(=O)CNC(C)c2ccccc2)n1 (stereo unspecified) | 0.124
34 | O=C(CN1CCNCC1)Nc1ccc(Oc2ccccc2)cc1 | 2.35
35 | CC(=O)NNC(=O)CC(=O)Nc1nc(C23CC4CC(CC(C4)C2)C3)cs1 | -0.221
36 | Cc1ccccc1C(=O)NNC(=O)c1ccc(F)cc1 | 0.0481
37 | Fc1ccc(NC(=S)Nc2cccc(Cl)c2)cc1 | 1.26
38 | C/C(CC(=O)Nc1ccccc1-c1ccccc1)=N\NC(=O)COc1ccc(C)cc1Br | 0.458
39 | O=C(COc1ccc(Cl)cc1Cl)NC(=S)N1CCCc2ccccc21 | 13.2 (active)
40 | O=C(Cn1cnc2c(nnn2-c2ccc(F)cc2)c1=O)NCc1ccco1 | -0.127
41 | Cc1ccc(NC(=S)NCCO)c(C)c1 | -0.044
42 | O=C(Nc1nnc(-c2ccc3c(c2)CCCC3)o1)C1COc2ccccc2O1 (stereo unspecified) | 7.22 (active)
43 | CCOC(=O)C(C)n1cnc2c1c(=O)[nH]c(=O)n2C (stereo unspecified) | -0.374
44 | CC1(C)CC(=O)C2=C(C1)Nc1ccccc1NC2c1nc2ccccc2[nH]1 (stereo unspecified) | -0.113
45 | O=C(NNc1nc(-c2ccccc2)cs1)c1ccccc1 | -1.53
46 | Cc1ccc(C)c(NC(=S)N=Nc2c(O)n(C)c3ccc(S(=O)(=O)N4CCOCC4)cc23)c1 | 4.13 (active)
47 | COc1ccc(NC(=O)c2ccco2)cc1NC(=O)c1ccc(Br)o1 | -0.82
48 | COc1ccc(CCCc2nnc(SCC(=O)Nc3nc(C)cs3)n2C)cc1 | 0.338

Row | SMILES | z-score
49 | S=c1[nH]nc(-c2ccccc2)n1/N=C/C=C/c1ccco1 | 0.28
50 | Cc1onc(-c2ccccc2)c1C(=O)NNC(=S)NC(=O)c1ccc(Cl)cc1Cl | 0.272
51 | COc1ccc(NC(=O)CSc2nnc(Cn3cnc4ccccc43)n2C)cc1 | 0.66
52 | O=C(COC(=O)c1sc2ccccc2c1Cl)NC1CCCCC1 | -0.479
53 | S=C(Nc1ccccc1)Nc1nc2ccccc2n1CCOc1ccc(Br)cc1 | 1.24
54 | CN1CCN(/C(=N\S(=O)(=O)c2ccc(F)cc2)c2ccccc2)CC1 | -0.0184
55 | CCOc1ccc2nc(NC(=O)c3ccoc3C)sc2c1 | -0.855
56 | COc1ccc(S(=O)(=O)N(C(C)=O)c2ccc(OC(C)=O)c3ccccc23)cc1[N+](=O)[O-] | -0.812
57 | Cc1c(NC(=O)C2CC=CCC2C(=O)O)c(=O)n(-c2ccccc2)n1C (stereo unspecified) | 2.16
58 | O=C(CSC1=NS(=O)(=O)c2ccccc21)Nc1ccccc1 | -0.326
59 | CC(=O)Nc1ccc(S(=O)(=O)NNC(=O)CCC(=O)Nc2cc(C)ccc2C)cc1 | -0.368
60 | Cc1cc(NC(=O)c2ccc(N3C(=O)CCC3=O)cc2)no1 | 0.412
61 | Cc1cc(F)ccc1NCC(=O)Nc1ccccc1Br | 1.92
62 | COc1cc2cnncc2cc1OC | 3.21 (active)
63 | O=C(NCC1CCCO1)C(c1cccs1)N(Cc1cccs1)C(=O)Cn1nnc(-c2cccs2)n1 (stereo unspecified) | -0.109
64 | O=C(c1cccs1)N1N=C(c2ccccc2)CC1c1ccccc1 (stereo unspecified) | -0.101
65 | OC1(c2cccc(F)c2)CCN(Cc2ccncc2)CC1 | -0.584
66 | C/C(CC(=O)Nc1ccccn1)=N\NC(=O)c1ccc2ccccc2c1 | -0.53
67 | CCCOc1cccc(-c2cc(-c3n[nH]c(=S)n3CC)c3ccccc3n2)c1 | 4.22 (active)
68 | Cn1nnc2cc(C(=O)NCc3ccco3)ccc21 | 0.326
69 | S=c1[nH]nc(-c2ccc3ccccc3n2)n1Cc1ccccc1 | 0.834
70 | Cc1ccc(-n2c(=S)[nH]c3c(oc4ccccc43)c2=O)cc1 | 0.618
71 | CCCCn1c(SC(C)C(N)=O)nc2cc(C(=O)OC)ccc2c1=O (stereo unspecified) | 3 (active)
